Compounds without any hit were thinned out: in the full panel of roughly 83,000, 20% have a hit.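 How to read the values: 0–100, growth inhibition (40 = 60% inhibited); 0, no net growth; -100 to 0, cell death (-40 = 40% of starting cells died; -100 = all dead).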 The source made the active and inactive calls. Rule for the calls: active = growth percent below 10; inactive = the rest.

The assay concerns HL-60(TB) leukemia. As to the kind of experiment: NCI-60 one-dose screen, 48 h (100 = growth as untreated, 0 = no growth, -100 = all killed). Conditions: 10 µM unless noted.
Regarding `Cc1ccc(S(=O)(=O)n2cc(C(=O)C(=O)N3CCOCC3)c3ccccc32)cc1`, the growth is 66.6% (inactive).

Take `CCN(CC)CCCC(C)Nc1c(C)cnc2cc(Cl)c(C)cc12` (centres undefined): the growth was 65.9% (inactive).

For the molecule `COC(=O)c1cc(-c2ccc(OC)c(OC)c2)[nH]c1N/N=C/c1c(Cl)cccc1Cl`, the growth is 3.48% (active).

Consider `S=CN1CCCCC1`, for which the growth was 102% (inactive).

For the molecule `CC(C)c1ccc(NC(=O)Nc2ccc(NC(=O)c3ccccc3N)cc2)cc1`, the growth was 50.1% (inactive).

As to `Cc1ccc2[nH]c(=O)cc(-n3nncc3COc3ccc(C=O)cc3)c2c1`, the growth was 107% (inactive).

Take `CCN(CC)CCSCCCNc1c2ccc(Cl)cc2nc2ccc(OC)cc12`: the growth was -35.4% (active).

Take `O=C(Cn1nc(-c2cccc3ccccc23)ccc1=O)NCc1cccc(Cl)c1`: the growth was 22.3% [50 µM] (inactive).

Take `CCN(CC)CCCN1C(=O)c2c(c(C)c3c(oc4cc(OC)ccc43)c2C)C1=O`: the growth is 95% (inactive).

With `CC/C(=C(/c1ccc(O)cc1)c1ccc(OCCN2CCCCCC2)cc1)c1ccc(Cl)cc1`, the growth is 53.9% (inactive).

With `COC1/C=C/OC2(C)Oc3c(C)c(O)c4c(O)c(c(C=NOC(c5ccccc5)c5ccccc5)c(O)c4c3C2=O)NC(=O)/C(C)=C/C=C/C(C)C(O)C(C)C(O)C(C)C(OC(C)=O)C1C` (centres undefined), the growth was -13.8% (active).

As for `O=C1CC(c2ccccc2)Cc2nc3ccc(Cl)cc3cc21` (centres undefined), the growth was -20.7% (active).

On to `O=CNCCc1ccccc1`, for which the growth was 87.6% (inactive).

For the molecule `CC1=CC2c3oc(-c4ccccc4)c(C(=O)c4ccccc4)c3CNC2C=C1` (centres undefined), the growth was 84.3% (inactive).

For the molecule `CCC1S/C(=N\N=C(\C)c2cc3cc(Cl)ccc3o2)N(c2ccccc2)C1=O` (centres undefined), the growth is 103% (inactive).

In the case of `O=C(Nc1ccc(Oc2ccc(NC(=O)Nc3ccccc3Cl)cc2)cc1)Nc1ccccc1Cl`, the growth was 51.7% (inactive).

As for `COc1ccccc1-n1c(-c2ccc(O)cc2C)cn2c3c(=O)[nH]c(=O)n(C)c3nc12`, the growth is 79.9% (inactive).

Consider `COc1ccc(CCNC2=CC(=O)CCC2)cc1OC`, for which the growth was 69.4% (inactive).

With `Cc1cc(N2CCCCC2)nc(N(CCNc2ccnc3cc(Cl)ccc23)Cc2ccccn2)n1`, the growth is 41.6% (inactive).

As for `Cc1nc2ccccc2c(=O)n1-c1cccc(OCc2cn(-c3cccc(O)c3)nn2)c1`, the growth is 101% (inactive).

In the case of `N#CC(C#N)N=Nc1cc(Cl)ccc1Cl`, the growth was 85.2% (inactive).

As for `Cc1cccc(C)c1Nc1nnc(-c2ccc(F)cc2)o1`, the growth is 99.9% (inactive).

For the molecule `Cc1ccc(NC(=O)NC2CCCCC2)cc1`, the growth is 63.1% (inactive).

`COc1cccc2c1Cc1ccccc1-2`: the growth is 97.5% (inactive).

Regarding `O=c1cc(-c2ccccc2)[nH]n1-c1nc2ccccc2[nH]1`, the growth was 11% (inactive).

As to `CCc1ccc(C(=Nc2ccc(N(C)C(=O)CN3CCN(C)CC3)cc2)c2c(O)[nH]c3ccc(C(=O)OC)cc23)cc1`, the growth was -67% (active).

Take `COc1cc(Cl)cc(-c2nn(C(=O)NS(=O)(=O)c3ccccc3)cc2-c2ccncc2)c1`: the growth is 94.3% (inactive).

`C=C(C)COC(=O)c1ccccc1C(=O)OCC1(C)CO1` (centres undefined): the growth is 133% (inactive).

Turning to `Cc1ccc(C2=Nc3c(N)nc(N)nc3NC(c3cccc(Nc4ccnc5cc(C(F)(F)F)ccc45)c3)C2)cc1` (centres undefined), the growth was -11.3% (active).

Consider `COc1cc(OC)c2sc(-c3ccc(-n4cncc4-c4cc(OC)c(OC)c(OC)c4)cc3)nc2c1`, for which the growth is 30.3% (inactive).

Take `Cc1cc(N2CCN(C)CC2)nc(NC2CCCC(Nc3ccnc4cc(Cl)ccc34)C2)n1` (centres undefined): the growth was -64.9% (active).

Consider `O=C(c1ccc(Cl)cc1Cl)N1c2ccccc2Sc2ccccc21`, for which the growth is 35.8% (inactive).

As to `O=C1/C(=C2\SC(=S)N(C3CC3)C2=O)SC(=S)N1C1CC1`, the growth was 104% (inactive).

`CS(=O)(=O)c1cccnn1`: the growth was 108% (inactive).

Regarding `COc1cc(-c2cnc3nonc3n2)c(OC)c2c1OCO2`, the growth is 88.8% (inactive).

For `CCN(CC)CCn1c2ccc(OC)cc2c2sc3cc(O)ccc3c(=O)c21`, the growth was 31% (inactive).

Regarding `CN1C(=O)N(C)C2(c3ccccc3)N(CC(=O)Nc3ccccc3O)C(=O)NC12c1ccccc1` (centres undefined), the growth was 98.9% (inactive).

Consider `C=C1C(=O)O[C@H]2[C@H]1CC/C(COC(=O)/C=C\C(=O)NCc1ccc(Cn3c(=O)sn(CCCl)c3=O)cc1)=C\CC[C@@]1(C)O[C@@H]21`, for which the growth was -19.4% (active).

Regarding `CCCCCCCC/C=C/CCCCCCCC1=NC(C)(C)CN1C(C)C`, the growth is -65.6% (active).

For the origin of these results see PubChem BioAssay (NCI).
